Assay outcomes (PubChem)
An excerpt weighted towards active compounds, which were near 2.4% of everything screened.
Pol eta inh = qHTS for Inhibitors of Polymerase Eta | 1.2% of 390,000 active | recombinant Pol eta, fluorescent DNA replication assay | Potency, µM (titrated, usually from 114 µM), for inactives: at the top dose activity change, negative = inhibition, usual class: inhibitors | DNA polymerase eta (Homo sapiens), Q9Y253; note: % is set by controls: 0 for no effect and ±100 for the full control effect
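Pol eta (10 nM) was preincubated with compounds for 15 min at room temperature, after which fluorescent replication substrate (50 nM final) was added to start the reaction. Fluorescence was read kinetically at 0 and 10 min.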
TDP1 block = qHTS Assay for Inhibitors of Tyrosyl-DNA Phosphodiesterase (TDP1); Tyrosyl-DNA phosphodiesterase 1 (Homo sapiens), Q9NUW8; 0.28% of 350,000 active; recombinant TDP1, AlphaScreen DNA substrate cleavage; Potency, µM (top dose mostly 130 µM), inactives show at the highest dose activity change, negative = inhibition, actives largely listed as inhibitors; note: % is set by controls: 0 for no effect and ±100 for the full control effect; nearly all actives have a fitted effect of over 40% in size
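E. coli-derived human Tdp1, 1 nM final. Cpd preinc 15 min RT; substrate 15 nM final, 5 min RT; AS bead mix 10 ug/ml final, 10 min RT. Signal loss = tyrosine-FITC cleavage. No-enzyme wells = max signal.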
Pol beta inh = qHTS Assay for Inhibitors of DNA Polymerase Beta; 1.3% of 340,000 active; Potency, µM (doses to about 114 µM), without a hit: at the highest dose activity change, negative = inhibition, usual class: inhibitors; AID 485314, 2010; P06746; Pol beta primer extension/strand displacement, fluorescence kinetic; note: % is set by controls: 0 for no effect and ±100 for the full control effect
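Preincubation: enzyme (10 nM) with compound, 15 min, RT. Reaction: substrate added to 50 nM final. Reads: 0 and 10 min. Analysis: normalized, Hill fit.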
Pol kappa inh = qHTS for Inhibitors of Polymerase Kappa | purified Pol kappa, fluorescent DNA synthesis assay, 10 min | Potency, µM (series often up to 107 µM), for inactives: at the top dose activity, negative = inhibition, actives largely listed as inhibitors | DNA polymerase kappa (Homo sapiens), Q9UBT6 | AID 588579, 2011 | 0.53% of 400,000 active; note: % is set by controls: 0 for no effect and ±100 for the full control effect
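Kinetic fluorescence readout at 0 and 10 min followed reaction start with substrate at 50 nM final. Beforehand, enzyme (10 nM Pol kappa) stood 15 min with compound at room temperature; buffer-only wells were negative controls.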
POLI inh = qHTS for Inhibitors of Polymerase Iota | DNA polymerase iota (Homo sapiens), Q9UNA4 | Pol iota fluorescent replication assay, 10 min | Potency, µM (series often up to 115 µM), inactives show top-dose activity, negative = inhibition, hits mostly inhibitors | 1% of 390,000 active | AID 588590, 2011
Target sequence (Q9UNA4 whole entry, looked up): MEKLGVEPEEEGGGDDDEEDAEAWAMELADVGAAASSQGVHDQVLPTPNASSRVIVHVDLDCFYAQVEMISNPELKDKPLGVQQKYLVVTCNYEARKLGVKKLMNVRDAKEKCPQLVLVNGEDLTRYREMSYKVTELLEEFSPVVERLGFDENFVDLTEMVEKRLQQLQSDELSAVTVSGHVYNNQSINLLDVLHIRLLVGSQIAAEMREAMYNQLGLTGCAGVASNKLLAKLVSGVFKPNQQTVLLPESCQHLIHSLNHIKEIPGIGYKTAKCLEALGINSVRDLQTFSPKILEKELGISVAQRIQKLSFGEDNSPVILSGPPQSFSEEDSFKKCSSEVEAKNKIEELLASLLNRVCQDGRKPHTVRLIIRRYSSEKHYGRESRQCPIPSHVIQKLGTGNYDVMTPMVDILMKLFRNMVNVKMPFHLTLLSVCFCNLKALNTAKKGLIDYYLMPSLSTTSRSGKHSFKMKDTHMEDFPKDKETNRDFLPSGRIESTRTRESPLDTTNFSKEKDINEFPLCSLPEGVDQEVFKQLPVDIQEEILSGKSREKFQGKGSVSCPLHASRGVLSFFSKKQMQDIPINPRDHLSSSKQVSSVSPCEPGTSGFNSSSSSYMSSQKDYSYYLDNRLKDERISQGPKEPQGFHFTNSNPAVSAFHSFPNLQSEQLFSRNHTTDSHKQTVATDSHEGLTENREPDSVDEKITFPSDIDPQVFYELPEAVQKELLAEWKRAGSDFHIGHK
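Pol iota at 10 nM preincubated 15 min with compounds at room temperature; reaction started with fluorescent substrate, 50 nM final. Fluorescence read kinetically at 0 and 10 min; buffer-only wells as negative control.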
FEN1 inhibitor = qHTS Assay for the Inhibitors of Human Flap endonuclease 1 (FEN1) | 0.35% of 390,000 active | Potency, µM (doses to about 114 µM), inactives show top-dose activity change, negative = inhibition, most hits filed as inhibitors | P39748 | Recombinant FEN1 flap cleavage, fluorescence, 15 min; note: % is set by controls: 0 for no effect and ±100 for the full control effect; nearly all actives have a fitted effect of over 65% in size
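Steps: FEN1 (10 nM) dispensed; compound added by pin tool; 15 min at room temperature; substrate added to 50 nM final; reads at 0 min and 15 min; data normalized and fitted (four-parameter Hill).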
Starred values were filed as active, the others as inactive; ? = inconclusive; / = no result given; [ ] = another dose, or the depositor's remark. Calls come from the whole dose curve; as a rule, active = well fitted curve in the direction sought with a large enough effect; inconclusive = small, poorly fitted or top-dose-only effect, or another doubt; inactive = no such curve, though single readings can be large; an effect the other way counts as inactive or inconclusive. Potency is the fitted concentration of half-maximal effect.

SMILES	Pol eta inh	TDP1 block	Pol beta inh	Pol kappa inh	POLI inh	FEN1 inhibitor
Cc1ccc(NS(=O)(=O)c2ccc3c(c2)CCO3)cc1C	/	0.8%	/	/	/	/
CC(=O)c1ccc(N/C=C\C(=O)c2ccc(C)cc2)cc1	-9.8%	2.5%	-0.2%	0.3%	93.0%	6.2%
O=C1NC(=S)N/C1=C/c1ccc(-c2c(Br)cc([N+](=O)[O-])cc2Br)o1	/	/	8.91µM*	/	/	/
Cc1cc(-c2ccc(Br)s2)nc(-n2cccc2)n1	-13.9%	2.7%	?	?	?	2.0%
Cc1nnc(SCc2ccc(Cl)cc2)c2cc3occc3n12	-14.9%	5.1%	-1.8%	-22.1%	-13.0%	?
O=C1NC(=O)c2cc([N+](=O)[O-])ccc21	/	18.3%	/	/	/	/
CC[C@H](C)C1NC(=O)[C@H](CC(=O)O)NC(=O)c2cc([N+](=O)[O-])cc(I)c2NCCC(C(N)=O)NC1=O (stereo not given in full)	25.1µM*	2.6%	0.9%	79.4µM*	?	-4.3%
O=C(CSc1nccn1-c1ccccc1)c1ccc(Cl)cc1	-13.6%	8.6%	5.7%	-2.3%	-4.3%	6.3%
Cc1ccc(C(=O)c2ccc([N+](=O)[O-])cc2)cc1	-11.6%	6.6%	-9.1%	2.7%	33.6%	4.3%
CCCCCNC(=O)c1ccc2c(=O)[nH]c3c(C(=O)NCC4CCCO4)sc(=S)n3c2c1 (stereo not given)	25.1µM*	5.6%	-7.6%	-44.4%	-18.8%	-4.7%
CN(C)c1ccc(C=Nc2cncc3ccccc23)cc1	/	/	/	-6.3%	20.2%	3.1%
C=CCn1c(SCC(=O)NCCCC)nc2scc(-c3ccco3)c2c1=O	10µM*	0.0%	22.4µM*	39.8µM*	20µM*	-11.7%
CCOC(=O)c1c(N)n(-c2ccc(CC)cc2)c2nc3ccccc3nc12	-18.0%	/	1.6%	-1.1%	92.6%	5.9%
NC(CSC(c1ccccc1)(c1ccccc1)c1ccc2c(c1)OCO2)C(=O)O (stereo not given)	35.5µM*	/	/	/	/	/
Cc1nn(-c2ccc(N3CCCC3)nn2)c(C)c1CCC(=O)N1CCN(c2ccccc2F)CC1	-16.7%	4.5%	5.0%	-14.1%	27.2%	0.8%
Cc1cc(=O)oc2cc(NC(=O)[C@H](CCCCN)NC(=O)[C@H](CC3CCCCC3)NC(=O)OCC3c4ccccc4-c4ccccc43)ccc12	/	24.6%	/	0.5%[60.1 µM]	/	/
CN(/C=C/C(=C/C=[N+](C)c1ccccc1)OCCCS(=O)(=O)[O-])c1ccccc1	?	-1.6%	28.2µM*	?	?	-10.3%
CC(=O)Nc1ccc(OCC(O)CN2CCN(c3ccc(C)c(Cl)c3)CC2)cc1 (stereo not given)	-9.8%	2.6%	5.9%	-4.5%	89.1µM*	0.3%
O=C(O)CSc1nnc(SCc2cccc3ccccc23)s1	-16.1%	2.0%	89.1µM*	-5.3%	6.3%	-0.8%
O=C1NNC(c2ccccc2)=N/C1=C\c1ccccc1	-19.0%	9.9%	-1.6%	-15.7%	?	10.4%
O=C(CCCc1ccc(-c2ccccc2F)cc1)Nc1ccc(O)cc1	/	13.5%	/	/	/	/
O=[N+]([O-])c1cc2oc3c(c2c(C=NCc2ccncc2)c1O)CCCC3	?	5.5%	17.8µM*	?	?	-25.0%
COc1cc(N=Nc2c(O)c3ccccc3[nH]c2=O)c(OC)cc1N=Nc1ccccc1	-18.9%	8.6%	?	-3.2%	-4.0%	8.9%
COc1ccc(/C=C2\CCn3c2nc2cc(C(=O)O)ccc2c3=O)cc1O	17.8µM*	/	25.1µM*	-35.4%	?	?
COc1cc(OC)cc(-c2nnc3n2N=C(c2ccc(OC)cc2OC)CS3)c1	/	17.9%	/	/	/	/
Cc1ccccc1C1C(=O)c2ccccc2C1=O	-7.7%	/	1.5%	2.9%	-15.9%	-17.6%
